The values that follow come from PubChem BioAssay AID1159606 (Sanford-Burnham Center for Chemical Genomics, 2016).

The term inhibition denotes the change of the read-out against control, counted positive when it falls.

In all, about 360,000 compounds went through this assay and about 7,300 (2%) were called active. Cut-off read from the data, not from the text of the source: active = inhibition above about 50%; inactive = the rest. The sample as a whole holds a higher share of actives than the screen did.

The assay is described as follows: blockers of TWEAK-induced Fn14 reporter activity – luciferase reporter cells, uHTS, primary screen (AID 1159606). Particulars: TWEAK-stimulated Fn14 reporter cells, luciferase luminescence, 8 h; at 10 µM; active compounds read high.
Turning to `CSc1nc2ccc(C)cc2c(=O)n1-c1cccnc1`, the inhibition is 0.75% (inactive). Regarding `COc1ccccc1OC(=O)c1ccc(C)c(S(=O)(=O)N2CCOCC2)c1`, the inhibition was 5.54% (inactive).

Consider `C/C(=N/O)c1ccc2ccc3ccccc3c2c1`, for which the inhibition was 2.22% (inactive). `CN(C)CC1Oc2ccccc2OC1(O)c1ccccc1` (stereo not given): the inhibition was 79.6% (active). Take `OC1/C(=C/c2ccc(C(F)(F)F)cc2)N2CCC1CC2` (stereo not given): the inhibition is -3% (inactive).

Consider `CCC(=O)OC(Cc1ccccc1)(c1ccccc1)C(C)CN(C)C` (stereo not given), for which the inhibition is 3.52% (inactive). Consider `COc1ccc2c(c1)NP(=S)(c1ccccc1)N2` (stereo not given), for which the inhibition was -0.5% (inactive).

Take `CNC(=O)O/N=C(\N)Cc1csc2ccccc12`: the inhibition is 16.5% (inactive). Turning to `COC1=CC=C2[C@H]3Cc4ccc(OC)c5c4[C@@]2(CCN3C)C1O5` (stereo not given in full), the inhibition was -16% (inactive).

`Cc1ccc(P(=S)(c2ccc(C)o2)N2CCOCC2)o1`: the inhibition was 73.2% (active). Then `CN(C)c1ccc(/C=C2\CC3C4CC=C5CC(O)CCC5(C)C4CCC3(C)C2=O)cc1` (stereo not given), with -57.2% (inactive); and `O=Cc1cn(Cc2ccc(F)cc2Cl)c2ccccc12`, with 56.5% (active). In the case of `CCOC(=O)[C@]12Cc3cc(OC)ccc3[C@H]1N(C(C)C)C(=O)c1ccccc12`, the inhibition was 25.1% (inactive).

For the compound `NC(=O)Nc1cccc(C(F)(F)F)c1`, the inhibition was -2.53% (inactive). With `COc1ccc2[nH]c3c(c2c1)CCN[C@H]3C` the figure was 75.7% (active). With `CN(C)C(=O)NC(O)C(Cl)(Cl)Cl` (stereo not given) the figure was 5.54% (inactive).

Take `COc1ccccc1N1CCN(C(CNC(=O)Oc2ccccc2)c2cccnc2)CC1` (stereo not given): the inhibition is 3.6% (inactive). With `CCCn1c(C(=O)c2ccccc2OC)nc2ccccc21` the figure was -3.91% (inactive); with `C[C@]12CCC3C(CC[C@H]4[C@H](O)[C@H](O)CC[C@]34C)C1CCC2=O` (stereo not given in full), 96.5% (active). Take `Cc1ncoc1C(=O)NCC1=C(c2cccc3ccccc23)C[C@@H]2CC[C@H]1N2Cc1ccco1`: the inhibition was -0.7% (inactive). Regarding `O=c1[nH]c(=O)n(-c2ccc(F)cc2)c(O)c1C=NCCN1CCCCC1`, the inhibition was 6.59% (inactive). With `CCC/C(=N\O)c1c[nH]c2ccccc12`, the inhibition was -11.5% (inactive). Consider `COC(=O)C1=C(c2ccc3ccccc3c2)C[C@@H]2CC[C@H]1N2C(=O)NCCO`, for which the inhibition was 6.86% (inactive). With `COC(=O)CN(CCCl)P1(=O)OCCCN1CCCl` (stereo not given) the figure was -6.99% (inactive); with `Cc1ccc(N(C)C(=O)Oc2cccc3ccc(C)nc23)cc1`, -2.35% (inactive); with `O=C(NCC1=C(c2ccc3ccccc3c2)C[C@@H]2CC[C@H]1N2Cc1ccco1)c1cccs1`, -11.2% (inactive). For the compound `COC(=O)C1=C(c2ccc(F)cc2F)C[C@@H]2CC[C@H]1N2C(=O)NC1CC1`, the inhibition is 10.7% (inactive). Turning to `CCN1CC2C3CCC(C)(O3)C2C1` (stereo not given), the inhibition is 2.33% (inactive). Take `CC(=O)OC1C2(CC3N4C(=O)C5(CO)SSC4(CC31O)C(=O)N5C)OC(C)C(C)(C)C2=O` (stereo not given): the inhibition is 107% (active). With `Cc1cc(C(=O)OCC(=O)Nc2c(F)cccc2F)c(C)n1C1CC1`, the inhibition is 4.53% (inactive). In the case of `CCOC(=O)C1=C(C)OC(N)=C(C(=O)OC)C12C(=O)Nc1ccc(Br)cc12` (stereo not given), the inhibition was -9.87% (inactive). As to `CC(C)c1ccc(O)c(CN2CCN(c3ccccc3)CC2)c1`, the inhibition is 4.05% (inactive). With `Cc1cccc(-n2c(C)nc3cc(C(=O)N4CCC5(CC4)OCCO5)ccc32)c1`, the inhibition was -8.93% (inactive). On to `Cc1cccc(NC(=O)N2CC3CC(C2)c2cccc(=O)n2C3)c1` (stereo not given), for which the inhibition was 3.66% (inactive). Then `C[C@H]1CN([C@@H](C)CO)C(=O)CCCn2nncc2CO[C@H]1CN(C)C(=O)Oc1cccc2ccccc12`, with 9.18% (inactive); and `O=C(NC1CCCCC1)N1Cc2cc(N3CCCCC3)ccc2-n2nncc2C1`, with -46.7% (inactive); and `COC(=O)C1=C(c2ccc(OCc3ccccc3)cc2)C[C@@H]2CC[C@H]1N2C(=O)NCc1cccc(F)c1`, with 37.4% (inactive). In the case of `CC[N+]1(C)CCCC(OC(=O)C(O)(c2ccccc2)c2ccccc2)C1` (stereo not given), the inhibition is -7.55% (inactive). As to `COCc1cc(OC(=O)N(C)C)nc(-c2ccc(C)c(Cl)c2)n1`, the inhibition is 6.49% (inactive).

Consider `CCNc1nc2[nH]c(=O)c3c(c2s1)OC(N)=C(C#N)C3c1cccs1` (stereo not given), for which the inhibition was 19.6% (inactive).

Turning to `C[C@]12CC[C@H](O)C[C@H]1CC[C@@H]1C2CC[C@]2(C)[C@@H](C3=CC(=O)OC3)[C@@H](O)C[C@]12O` (stereo not given in full), the inhibition is 56.4% (active). Turning to `CC(=NCc1ccc2c(c1)OCO2)c1c(O)[nH]c(=O)[nH]c1=O`, the inhibition was -1.24% (inactive). On to `CCN(CC)C(=O)Oc1ccc(NC(=O)N2CCOCC2)cc1`, for which the inhibition is 12.2% (inactive). For `CC1C(=O)OC2CCN3CC=C(COC(=O)C(C)(O)C1(C)O)C23` (stereo not given), the inhibition is -18.7% (inactive). In the case of `N#CC1=C(N)Oc2c(c(=O)oc3ccccc23)C1c1ccccc1OC(=O)c1cccs1` (stereo not given), the inhibition was 51.3% (active).

For the compound `Fc1cccc(F)c1CN1CCN(Cc2c(F)cccc2F)CC1`, the inhibition is 92.7% (active).

As to `Nc1ccc(Cc2ccc(N)c(Cl)c2)cc1Cl`, the inhibition was 7.24% (inactive). As for `CCOP(=O)(OCC)C(O)c1ccc(OC)cc1OC` (stereo not given), the inhibition is 3.38% (inactive). Regarding `O=C1NC(=O)N(CCc2ccc(F)cc2)C(=O)/C1=C/C=C/c1ccccc1`, the inhibition was 79.4% (active). For `O=C1NC(=O)C(C/C=C/c2ccccc2)C(=O)N1`, the inhibition was 0.48% (inactive).
